# Test results: paper PMC7826789 (International Journal of Molecular Sciences, 2021)
compound,measurement,setting,value
Cc1ccc(CNC(=O)N2CCC[C@]3(CCN(Cc4ccc(Cl)c(Cl)c4)C3)C2)cc1 [GSK2850163],Kinases covered,ERN1,ERN1
CCCNC(=O)c1ccc(Nc2ncc(C(F)(F)F)c(Nc3ccccc3C(C)=O)n2)c(Br)c1 [BI00801818],Kinases covered,FAK,FAK
CCc1cc(Nc2nccc(-c3c(-c4ccc(OC)c(C(=O)Nc5c(F)cccc5F)c4)nc4ccccn34)n2)c(OC)cc1N1CCC(N2CCN(S(C)(=O)=O)CC2)CC1 [GSK1904529],Kinases covered,FER,FER
same,Kinases covered,FRK,FRK
CNC(=O)c1c(F)cccc1Nc1nc(Nc2cc3c(cc2OC)CCN3C(=O)CN(C)C)nc2[nH]ccc12 [GSK1838705],Kinases covered,FER,FER
COc1cc(OC)cc(-c2cc3cnc(N)nc3nc2NC(=O)NC(C)(C)C)c1 [PFE-PKIS 3],Kinases covered,FGFR1,FGFR1
Cn1ccc2ncnc(Oc3ccc(NC(=O)Nc4ccccc4)cc3)c21 [TPKI-69],Kinases covered,FLT3,FLT3
COc1cc2c(cc1OC)C(=C(Nc1ccccc1)c1cccc(CN)c1)C(=O)N2 [BIBF0846CL],Kinases covered,FLT3,FLT3
COc1cc(N2CCN(C)CC2)ccc1Nc1ncc2c(n1)N(C)c1ccccc1C(=O)N2 [XMD8-87],Kinases covered,FRK,FRK
c1ccc(-c2cc3ccncc3cc2OC2CCNCC2)cc1 [GSK1122999],Kinases covered,GSG2,GSG2
